Assay results as given in the supplement of paper PMC3334620.
Over roughly 33,000 sequences, “E-score (-0.5 to 0.5)” has its median near -0.015; the highest 2% begin near 0.3. The list comes from a sample in which the highest values are over-represented; it also holds similar and randomly drawn sequences.

Target: T1, Abf1 (UniProt P14164)
T1 sequence: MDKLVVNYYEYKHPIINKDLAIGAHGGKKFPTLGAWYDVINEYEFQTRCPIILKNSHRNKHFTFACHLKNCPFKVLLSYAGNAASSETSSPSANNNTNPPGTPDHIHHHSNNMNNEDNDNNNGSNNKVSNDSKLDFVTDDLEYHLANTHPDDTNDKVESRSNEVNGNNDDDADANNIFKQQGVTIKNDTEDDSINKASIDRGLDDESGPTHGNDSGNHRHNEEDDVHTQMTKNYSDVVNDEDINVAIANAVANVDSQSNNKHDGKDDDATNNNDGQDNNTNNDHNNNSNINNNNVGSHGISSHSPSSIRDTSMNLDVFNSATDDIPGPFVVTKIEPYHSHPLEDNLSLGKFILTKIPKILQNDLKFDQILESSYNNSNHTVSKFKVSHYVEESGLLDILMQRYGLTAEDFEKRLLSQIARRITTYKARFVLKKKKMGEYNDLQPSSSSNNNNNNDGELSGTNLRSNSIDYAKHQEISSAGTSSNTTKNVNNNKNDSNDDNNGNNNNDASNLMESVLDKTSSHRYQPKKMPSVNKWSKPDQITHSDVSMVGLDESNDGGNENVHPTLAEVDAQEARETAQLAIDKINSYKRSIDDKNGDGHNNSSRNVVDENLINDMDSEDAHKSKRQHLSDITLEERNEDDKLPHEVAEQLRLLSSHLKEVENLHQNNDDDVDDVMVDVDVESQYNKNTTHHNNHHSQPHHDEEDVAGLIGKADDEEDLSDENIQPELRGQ
Experiment: PBM E-score (8-mer binding enrichment) (E-score (-0.5 to 0.5)); higher = stronger / more preferred TF binding
Conditions: protein concentration: 200 nM; construct: GST-full length
Description: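 Universal 'all 10-mer' protein binding microarrays (Agilent AMADID 015681) probed with GST-tagged S. cerevisiae TFs (full-length or DBD) made by in vitro transcription/translation (PURExpress), about 100-200 nM. Bound TF was detected with fluorescent anti-GST. Each ungapped 8-mer (which stands for itself and its reverse complement) is scored by the PBM enrichment score (E-score), a modified Wilcoxon-Mann-Whitney statistic from -0.5 to +0.5, computed with the Universal PBM Analysis Suite. Scale: above 0.35 generally sequence-specific binding.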

Sequence	PBM E-score
ACACCGTA	0.0493
ACGTGACC	0.0122
AGGTGACG	0.0988
AAGAATGA	0.293
ATGACAAC	0.343
CCGAAGGA	-0.29
CTCCATGC	-0.265
AACACTCC	-0.121
AACGGACT	-0.0919
ACTTCAAG	0.0326
CACAAAAA	0.0732
CAATACGG	0.228
GTGGACAA	0.133
GAAGGGTC	-0.227
GCTATGCA	-0.102
CATCCGAC	0.151
GAGAGGAC	-0.077
GCCAGCCC	-0.375
CATAAGGC	0.16
GAGGGGGC	-0.346
AGATATCA	0.3
GTCCCGAA	0.00205
GTATACGA	0.242
CAACGAAA	0.23
GATCACAA	0.26

Sequence	PBM E-score
CGTCGTCC	0.307
TTCATAAA	0.0402
GCCCGAGA	-0.194
CCGCGACC	-0.0179
GATCACCA	0.308
CACGGGTC	-0.0483
ATGATGAA	0.306
GAAGTGAA	0.064
GATATACA	0.111
ACAGCCGC	-0.223
TTACATAA	0.197
TCGTATCA	0.331
TATACATA	0.0494
TCGTACAA	0.402
ACATACGT	0.033
AGATTCCC	-0.0908
CAAGAACG	0.123
CACCGTAC	0.385
AAGGACCG	-0.16
CAGATCAC	0.284
GCTAGTAC	0.0984
ACATCATA	0.169
GGACGACA	0.299
AACGACAG	0.196
AAAGTGAA	-0.0183

Sequence	PBM E-score
TCCGTACA	0.368
AATCTGCA	-0.185
GCATGTCA	0.225
GCGGGAGC	-0.288
AATCGCGA	0.176
GTCGTCAA	0.222
CTTACGGC	-0.0264
ACCGTTGC	0.0812
CGCCTGTA	-0.234
CGCAAACC	-0.124
AGGCGGTC	-0.166
CGAGCTTA	-0.0534
AAAGTGGC	-0.118
CTGACACA	-0.208
CTTTACCC	-0.141
AGGGAACT	-0.244
CGCCGTTA	0.14
CCCTCGGA	0.00175
CCGATATA	0.0343
GAGATACA	0.146
GGGTTATA	-0.105
ATCGTACC	0.0609
ATAGTGGG	-0.075
AGTGACGA	0.422
AGTATTTA	0.152

Sequence	PBM E-score
ACGACTAC	0.329
ACGTGATC	0.261
CGTGCAAG	0.169
GCGTCGAA	0.0222
GGTGATCA	0.305
AGTGACTC	0.149
GTATAGGA	0.0694
CCATTTCC	-0.0246
AGTGATAT	0.442
CCAGCACA	-0.0686
AAGCCGTA	0.193
GTCGCGAC	0.32
CATCGTAC	0.382
TGACGAAA	0.349
CATTAGGC	0.0172
AATATCAG	0.119
ATATACCG	0.268
CGATGACC	0.206
CGATCACG	0.298
AAATATCC	0.0659
ACTGTATG	-0.184
CGTATAAA	0.417
AATAAATG	0.149
GTGAGGTA	-0.0243
CTAGGAGA	-0.236

Sequence	PBM E-score
AATTATCC	0.0502
ATCATGAT	0.416
CGTTCGTA	0.345
CCTGATAA	0.1
GTGACCAC	0.175
TATGACAA	0.27
ACACTCGA	-0.0221
ATAGTGAC	0.35
CGACGTCA	0.123
ACCCGGAG	-0.0473
GACGACGA	0.251
GGGATCAC	-0.0214
ATCAGGGA	-0.0561
GAATTAAA	0.00779
CAATGCCG	-0.0313
AGTGAGCG	0.24
CGATAACA	0.106
CCAACAGG	-0.363
ATCAGCGA	-0.0614
ACGCAGCG	-0.162
AGTGGTGA	0.131
GGGTCTAA	-0.112
TCGATAAA	0.207
ATCGCATC	0.0782
AATGACGC	0.106

Sequence	PBM E-score
TATCGTGA	0.286
ACGTAAAT	0.113
ATCACCGG	0.101
AGGTTAAG	-0.128
AAAACGAT	0.326
AGTGTCAC	0.174
ACCCCCGT	-0.0911
ACGAACAA	0.331
AATGATCT	0.324
AACGATTA	0.172
GATGATGA	0.223
GCACACGC	-0.209
AGACGGCT	-0.0258
GTATGACA	0.176
CCCAAAAG	-0.135
GTGAAAAC	0.138
CGTATGAG	0.189
GGTTCGTA	0.14
GTATAAAA	0.356
GCTAAAGC	-0.16
CCACGATA	0.143
TTATTAAA	0.116
ACTTTGTA	0.0728
CAAATCCC	-0.184
CGCAGATA	0.0501

Sequence	PBM E-score
GGAGGTCA	0.0571
AATGATAT	0.436
CAGTGATC	0.366
ATATCAGC	0.00929
ATAATCCG	-0.0846
ATCACGAT	0.26
CTACGTAC	0.297
CTTAGTGC	-0.0935
GCATATGA	0.028
ATCATGTC	0.356
AGATCGCA	0.0409
ACTGATAA	0.126
CATCGTGG	0.0192
GTTGAGAA	0.098
GTACAAAA	0.344
TGGTATAA	0.0711
ATCGTTTC	0.325
CACTGAGA	-0.104
GTAATGCA	-0.123
AACGAACA	0.215
CATGATGC	0.123
GTTTTCTA	-0.0572
GCTGGAGA	-0.0857
ATCCACAA	-0.138
GATGATTA	0.263

Sequence	PBM E-score
CGGAAGTA	-0.0352
ACGCACGA	0.389
ACGTACGT	0.335
GTTCACGA	0.3
CCGCACGG	0.0967
TGTATCAA	-0.0209
ACATCAGT	-0.0164
ATACGATC	0.307
CTGCCGAC	-0.121
ATTTATTA	0.309
TATGGGCA	-0.0697
AAATGGAG	0.0525
GCGTGCAC	-0.0221
AACTATAT	0.205
AATGCCAG	-0.155
GGTGACCA	0.0526
ATAGGCTC	-0.0801
CTAATTCC	0.0379
CGGAGTCA	-0.111
ATCGTTCC	0.068
CTCAATGA	0.0427
CCGGAAGA	0.0618
CCACCGTA	0.341
TAATGAAA	0.12
AACGACAA	0.308

Sequence	PBM E-score
GGGGCATA	-0.184
CGTTCGTC	0.358
CTGGCGGA	-0.122
AATGACAT	0.39
CTGACGAC	0.228
CCGTAGAG	0.102
CCGCGACA	0.154
CATGTCAA	0.105
AGTGAGAT	0.147
ACACGACA	0.368
AAATATCG	0.271
CATGACAC	0.218
GGGCAGCA	-0.256
AATGATAG	0.229
ATGGCTAA	-0.0715
GAGTACGA	0.0499
CGTTCGGC	0.0205
GATGTCAA	-0.0282
GCATATCA	0.319
TCACGCCA	0.113
AAAGAACT	0.0334
AACTAGAG	-0.159
GACCCTAA	0.012
CAATATTA	0.271
CAGTACCC	-0.0706

Sequence	PBM E-score
CGTCGTAC	0.399
CGCCGCGA	0.0127
CCGCACGA	0.376
CGAACAGC	-0.165
CGTCGTGA	0.351
ATCATGAG	0.238
CTGCACGC	-0.24
GTCGTGTA	0.239
TACGACGA	0.329
ACTGACGG	-0.0335
ATCGGTCC	-0.295
TGCAACCA	-0.0685
CACGATCG	0.339
CTCGTCAC	0.336
ACGCGGGC	-0.0155
GATATCGC	0.341
ACCTAATC	0.111
CACGTACA	0.0758
ACATACGG	0.3
CCTCCAGC	-0.322
AATGATGC	0.196
CCACCTAG	-0.225
GCTGGTTA	-0.0104
ACTGGAGA	-0.174
CTGATTTA	0.0199

Sequence	PBM E-score
AAGGAACA	-0.0655
CAGGGCCA	-0.227
CTCACTAA	0.129
ACAACCGG	0.0327
GAAATCAA	0.0471
ACTTTGTC	0.217
ATACTTAG	-0.0263
GTACGTAC	-0.0114
CATGATCA	0.33
AAGATCGC	0.169
GTCTAAAC	0.00585
CGAGGATC	0.101
ATATCGGG	0.018
CTATGCAC	0.178
GTGACACA	0.343
ATATCGCG	0.382
GTTGATCA	0.298
ACGTGCAC	0.112
TGCACGAA	0.368
GGTGACTA	0.149
ATACGGAC	0.142
TAGCGATA	0.347
CATCACGA	0.0436
TGTATAAA	0.116
CTACGAAA	0.122

Sequence	PBM E-score
ATGTCAGC	0.0322
AATCACGA	0.309
ACATCTAA	-0.0374
CGTACCAG	0.0671
ATACGAAA	0.349
TCCGTAAA	0.145
AACGACAT	0.346
AGTTATCG	0.223
CATGCTAA	0.0181
ACGAACGT	0.289
AGATCACC	0.311
CTTTGCAC	0.209
ATCATTAG	0.279
CGACAAAC	0.167
AATAACGC	-0.118
GACCGGCC	-0.229
ATTTCTTA	0.0563
ACGCAGTC	-0.224
TGTTCGAA	-0.0208
ACGACATG	0.225
CTGATGAC	0.203
CGGACATA	0.0662
ATGGAAAA	0.177
AAGTGATT	0.347
GGTACAAA	0.0902

Sequence	PBM E-score
CATCACAC	0.141
AGTTATAT	0.16
GCCACGAA	0.0988
ACGGCTAC	0.0914
CCCTTTGA	-0.125
AATTTACG	0.0813
AAGATCGT	0.332
GCACGTCA	0.0421
AATGTCAT	0.306
CACGAACA	0.186
AGCCGTTC	-0.0626
CACTTTGC	0.137
CGACATCG	0.301
CTATCATC	0.151
GCTGATGA	0.199
TAAATGCA	0.0499
ACCGACAA	0.115
ATTCGTAA	0.203
CTCCTGAC	0.0261
ATTGTCAC	0.398
CCATTCGG	-0.0195
AAACGATT	0.292
GCAACTCC	-0.257
CGCCTGAG	-0.0541
GTCCCAAC	0.0207

Sequence	PBM E-score
CCGACAAA	-0.0368
CCCGTATA	0.289
ATGTTACG	0.087
CATGACAA	0.238
GAAACCGC	-0.15
CCCAGAAC	-0.144
CGAGGTTA	-0.00406
AGGCACGG	0.062
ATAAATAT	0.316
CTGTGAAC	0.0459
CATGATGA	0.365
AAGATGAG	0.00927
GAACGAAC	0.121
ACTATCAT	0.184
ATCCACGA	0.199
AATGACGT	0.125
ATCACCAT	0.254
GCACCCAA	-0.239
CCGACTAC	-0.119
GTGTACGA	0.337
GATAGCCA	-0.0722
